Experimental findings from PubChem BioAssay (NCATS) are described below.

Unmarked numbers belong to inactive results. Inconclusive results are not listed. Active and inactive are the calls of the source. Unless noted, the call rests on the fitted dose curve; in most records, active means well fitted curve in the direction sought with a large enough effect; inconclusive means small, poorly fitted or top-dose-only effect, or another doubt; inactive means no such curve, though single readings can be large; an effect the other way counts as inactive or inconclusive.

Experiment [1] can be described thus: Cell Viability - MRC5 (AID 434; calls by dose curve;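 further: potency means the concentration at half of the fitted maximal effect; cells exposed to compound for 40 hours at 37 °C; potency reflects cytotoxicity seen as loss of intracellular ATP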). Particulars: MRC5 lung fibroblast viability, qHTS. The procedure, abridged:
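ATP luminescence read-out (CellTiter-Glo, 20 min RT) after 40 hr, 37 °C compound exposure of 1500 MRC5 cells/well. Data normalized to DMSO (basal) and 100 uM tamoxifen (100% inhibition); AC50 from standard Hill equation.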

A short description of experiment [2]: Cell Viability - HUV-EC-C (AID 542).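 Further: cells exposed to compound for 40 hours; on the % scale 0 is the no-effect control and ±100 the full control effect; nearly all actives have a fitted effect of over 35% in size.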 Particulars: HUV-EC-C endothelial cell viability, qHTS; series mostly up to 92.2 µM. The procedure, abridged: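 CellTiter-Glo luminescence measured ATP loss in HUV-EC-C cells (1000/well) after 40 hr compound exposure at 37 °C, in complete culture medium. Concentration-response data were Hill-fitted to give AC50.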
A short description of experiment [3]: Cellular Toxicity (caspase-3) HepG2 (AID 654).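 Further: cells exposed to compound for 16 hours before reading; 0% = DMSO alone and 100% = caspase signal from 100 µM tamoxifen.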 Conditions: HepG2 caspase-3 activation, luminescence; series mostly up to 92.2 µM. The procedure, abridged: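 Caspase 3/7 activation is measured as a luminescence increase (aminoluciferin substrate) after 16 h compound exposure of human hepatocarcinoma HepG2 cells. AC50 values are Hill fits, scaled between DMSO baseline and 100 uM tamoxifen stimulation.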

The nature of experiment [4]: Cellular Toxicity (caspase-3) HUV-EC-C (AID 656). Conditions: HUV-EC-C cells, caspase-3 activation (apoptosis); series mostly up to 92.2 µM. The procedure, abridged: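 Concentration-dependent caspase 3/7 induction was assessed in HUV-EC-C cells exposed for 16 hours. Data scaled between DMSO and tamoxifen (100 uM) controls.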
Experiment [5] is described as follows: Cellular Toxicity (caspase-3) MRC-5 (AID 659). Conditions: MRC-5 cells, luminescence, normalized: DMSO 0%, 10 µM staurosporine 100%; series mostly up to 91.7 µM. The procedure, abridged: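 MRC-5 fibroblasts, 1500/well; 16 h cpd, 37 °C; Caspase-Glo 3/7, 1 h RT; lumi read. Norm: DMSO = 0%, 10 uM staurosporine = 100%. Hill-fit AC50 from qHTS conc-response.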
A short description of experiment [6]: Cellular Toxicity (caspase-3) SK-N-SH (AID 661). Particulars: SK-N-SH caspase-3 activation, qHTS, DMSO as zero, staurosporine as full; series mostly up to 91.7 µM. The procedure, abridged:
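Caspase 3/7 activation was read by luminogenic substrate cleavage after 16 hour treatment of SK-N-SH cells. Signal was scaled between DMSO and 10 uM staurosporine, and concentration-response data were fitted with the Hill equation for AC50.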

Experiment [7] in a line: Cellular Toxicity (caspase-3) Hek293 (AID 664).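 Further: cells exposed to compound for 16 h at 37 °C before readout.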 Particulars: HEK293 caspase-3 activation, DMSO = 0%, 100 µM tamoxifen = 100%; at 92.2 µM (top of the series). The procedure, abridged: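 Concentration-response qHTS: caspase 3/7 activation measured by luminescent aminoluciferin substrate cleavage after 16 h compound exposure of Hek 293 cells. AC50 from Hill equation, with DMSO as basal and 100 uM tamoxifen as 100%.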

Experiment [8] is described as follows: Cellular Toxicity (caspase-3) N2a (AID 665).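 Further: compound exposure lasted 16 h at 37 °C before readout.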 Conditions: N2a cells, luminescence, normalized: DMSO 0%, 10 µM staurosporine 100%; series mostly up to 92.2 µM. The procedure, abridged:
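Caspase-3/7 activation measured as luminescence from Caspase-Glo reagent (1 h, room temperature) after 16 h compound exposure of mouse N2a cells. AC50 values from Hill-equation concentration-response, scaled between DMSO and 10 uM staurosporine.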

Experiment [9] in a line: Cellular Toxicity (caspase-3) NIH 3T3 (AID 666). Conditions: NIH 3T3 caspase-3 activation, apoptosis/toxicity, 0% DMSO, 100% is 100 µM tamoxifen; series mostly up to 92.2 µM. The procedure, abridged:
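Caspase-Glo 3/7 luminescence reported caspase activation in 1000 NIH 3T3 cells/well after 16 h compound exposure at 37 C. DMSO set basal and 100 uM tamoxifen set 100% stimulation; concentration-response modeled with the Hill equation for AC50.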

Experiment [10] is described as follows: Cellular Toxicity (caspase-3) Renal Proximal Tubule (AID 667).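 Further: cells exposed to compound for 16 hours at 37 °C before detection.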 Conditions: renal proximal tubule cells, primary cells freshly taken from rat; Potency: caspase-3 activation; series mostly up to 91.7 µM. The procedure, abridged: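 Caspase-Glo 3/7 read-out, rat primary kidney proximal tubule cells. Compound exposure 16 h, 37 °C; detection after 1 h at RT. Activity scaled to DMSO and 10 uM staurosporine.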

Experiment [11] is described as follows: MultiTox-Fluor Cytotoxicity Assay - LYMP1-001 - Dead Cells (AID 946).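 Further: 0% = DMSO and 100% = tetraoctylammonium bromide.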 Conditions: LYMP1-001 lymphoblastoid cells, dead-cell protease fluorescence; series mostly up to 92.2 µM. The procedure, abridged: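 LYMP1-001 lymphoblastoid cells (2500/well) treated 16 h at 37 C. Dead-cell protease cleavage of bis-AAF-R110 read at Ex/Em 485/520. Normalized to DMSO and 15 uM tetraoctylammonium bromide; AC50 from Hill fits.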

The nature of experiment [12]: MultiTox-Fluor Cytotoxicity Assay - LYMP1-003 - Dead Cells (AID 961).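 Further: 0% = DMSO and 100% = tetraoctylammonium bromide; nearly all actives have a fitted effect of over 70% in size.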 Conditions: LYMP1-003 lymphoblastoid cells, dead-cell protease fluorescence; series mostly up to 92.2 µM. The procedure, abridged:
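LYMP1-003 human lymphoblastoid cells (2500/well) exposed to compound 16 h at 37 C in complete medium; dead-cell protease read with bis-AAF-R110 fluorescence (Ex/Em 485/520) after 60 min at room temperature. Normalized to DMSO and 15 uM tetraoctylammonium bromide; AC50 from Hill fit.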

Experiment [13] can be described thus: MultiTox-Fluor Cytotoxicity Assay - LYMP1-003 - Live Cells (AID 962).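 Further: 0% = DMSO only and full loss = 92 µM tetraoctylammonium bromide; cytotoxic hits lower the live-cell protease signal.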 Particulars: LYMP1-003 lymphoblastoid cells, MultiTox-Fluor live-cell protease fluorescence; series mostly up to 92.2 µM. The procedure, abridged: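 Live-cell protease activity (GF-AFC substrate, 405/510 nm, 60 min at room temperature) after 16 h, 37 C compound exposure of human lymphoblastoid LYMP1-003 cells; concentration-response fitted to the Hill equation for AC50.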

Experiment [14] is described as follows: Cell Viability - LYMP1-003 - Assay at 24 hr (AID 963).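 Further: plate controls were DMSO only for no effect and tetraoctylammonium bromide positive control for full effect.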 Conditions: LYMP1-003 lymphoblastoid cell viability; series mostly up to 92.2 µM. The procedure, abridged:
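Concentration-response qHTS: ATP loss measured by CellTiter-Glo luminescence after 24 h compound exposure at 37 C. Cells were LYMP1-003 human lymphoblastoid, 2500 per well. AC50 derived via standard Hill equation modeling.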

Experiment [15] in a line: Cell Viability - LYMP1-002 - Assay at 24 hr (AID 993). Further: on the % scale 0 is the no-effect control and ±100 the full control effect. Conditions: LYMP1-002 lymphoblastoid cells viability; series mostly up to 92.2 µM. The procedure, abridged:
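qHTS cytotoxicity at 24 h: CellTiter-Glo ATP luminescence in lymphoblastoid line LYMP1-002 incubated with compound at 37 °C. Concentration-response modeled with the Hill equation for AC50; tetraoctylammonium bromide served as positive control.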

The nature of experiment [16]: qHTS Assay for Identification of Small Molecule Inducers of Hypoxia Response (AID 2120; active means well fitted curve in the direction sought with a large enough effect in the signal ratio, with a control signal flat, not every such curve was filed as active; the % refers to the signal ratio; further: potency means the concentration at half of the fitted maximal effect; on activation: 0% is about no effect). Conditions: hypoxia response reporter cells, beta-lactamase ratio readout; series mostly up to 104 µM. The procedure, abridged:
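Reporter induction read as the CCF4 blue/green (460nm/530nm) emission ratio after 2.5 h dye loading at room temperature. ME-180 HRE-beta-lactamase cells received titrated compounds for 17 h at 37 degrees Celsius; AC50 values derived.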

Experiment [17] concerns the target Peroxisome proliferator-activated receptor alpha (Homo sapiens) (UniProt Q07869). Put plainly: qHTS assay for small molecule agonists of the peroxisome proliferator-activated receptor alpha (PPARalpha) signaling pathway (AID 651778). Further: % of control where 0% means no effect. Conditions: PathHunter PPARalpha complementation, chemiluminescence, 6 h; max response: hits give high values. The procedure, abridged:
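Enzyme-fragment complementation assay in which ligand-bound PPARalpha translocates and forms an active enzyme that generates chemiluminescence. Cells were plated overnight, exposed to compound for 6 hr at 37 C, and then given detection reagent for 60 min at room temperature.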

Experiment [18] in a line: qHTS assay for small molecule agonists of the antioxidant response element (ARE) signaling pathway measured by Nrf2-dependant transcriptional activity - cell viability counter screen (AID 720653; active means well fitted curve in the direction sought with a large enough effect in the repeat runs; an effect the other way counts as inactive or inconclusive; further: on the % scale 0 is the no-effect control and ±100 the full control effect). Particulars: ARE-bla HepG2 viability, CellTiter-Glo ATP luminescence, 16 h; max response: hits give low values. The procedure, abridged:
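ARE-bla HepG2 cells treated with compounds for 16 h at 37C; this counter screen measures viability as intracellular ATP by CellTiter-Glo luminescence after 30 min at room temperature.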

Experiment [19] in a line: qHTS assay for cell viability of HEK293 cells (AID 743288). Further: on the % scale 0 is the no-effect control and ±100 the full control effect; nearly all actives have a fitted effect of over 50% in size. Particulars: ATP luminescence (CellTiter-Glo), 18 h; max response: hits give low values. The procedure, abridged: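 HEK293, 18 h, 37 C, ATP luminescence. Cells at 2,000/well were allowed at least 5 h to settle before dosing; CellTiter-Glo developed 30 min at RT.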
Experiment [20] in a line: qHTS assay for cell viability of the p53RE-bla HCT-116 cell line (AID 743292). Further: on the % scale 0 is the no-effect control and ±100 the full control effect; nearly all actives have a fitted effect of over 55% in size. Particulars: p53RE-bla HCT-116 viability, ATP luminescence, 16 h; series mostly up to 95 µM. The procedure, abridged:
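ATP-based luminescence, 16 h compound exposure at 37 C, p53RE-bla HCT-116 cells at 4,000/well.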

Sequence of Peroxisome proliferator-activated receptor alpha (Homo sapiens) (Q07869 whole entry, looked up, the tested form may be a part): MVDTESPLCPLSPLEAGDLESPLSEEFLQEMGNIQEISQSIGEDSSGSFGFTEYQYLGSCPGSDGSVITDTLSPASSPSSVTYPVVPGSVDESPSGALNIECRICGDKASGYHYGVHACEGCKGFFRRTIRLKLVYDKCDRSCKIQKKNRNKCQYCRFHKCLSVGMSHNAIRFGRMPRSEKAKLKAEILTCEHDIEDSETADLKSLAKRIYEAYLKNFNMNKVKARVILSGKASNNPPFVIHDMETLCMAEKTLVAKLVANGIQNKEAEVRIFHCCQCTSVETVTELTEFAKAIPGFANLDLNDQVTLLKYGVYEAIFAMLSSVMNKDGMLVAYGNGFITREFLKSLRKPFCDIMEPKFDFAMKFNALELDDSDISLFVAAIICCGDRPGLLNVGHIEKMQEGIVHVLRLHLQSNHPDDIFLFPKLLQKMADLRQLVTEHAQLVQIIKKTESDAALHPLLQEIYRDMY

Take `Oc1ccc2c(c1)OCO2`: the Potency in [1] is over 92 µM. For the same molecule, the Potency entry in experiment [2], in [3], in experiment [4], in [10], in [11] and in experiment [12] was “inactive” throughout. In addition, the Potency result in [13], in experiment [14], in [15], in [16] and in [20] was “inactive” throughout. In addition, the result in experiment [5], in experiment [6], in experiment [8] and in experiment [9] was inactive. In addition, the caspase-3 activation in experiment [7] is -2.85%. Further, the results for the max response in [17], in experiment [18] and in experiment [19] were -2.87%, 5% and 7.08%, respectively.
Take `CCOC(=O)C1OC1c1ccccc1` (stereo not given): the Potency in experiment [1] was over 92 µM. The Potency entry in experiment [2], in experiment [3], in [4], in [10], in experiment [11] and in [12] was “inactive” throughout. Further, the Potency entry in [13], in experiment [14], in experiment [15], in experiment [16] and in [20] was “inactive” throughout. Further, the molecule was classed as inactive in experiment [5], in experiment [6], in experiment [8] and in [9]. In addition, the caspase-3 activation in experiment [7] was 0.955%. Moreover, the max response in [17] was -1.32%; in experiment [18] it was 8.37%; in experiment [19], -1.14%.
With `CCCCCCN`, the Potency in experiment [1] is over 92 µM. The Potency entry in experiment [2], in experiment [3], in experiment [4], in [10], in experiment [11] and in [12] was “inactive” in each case. The Potency result in experiment [13], in [14], in experiment [15], in experiment [16] and in [20] was “inactive” each time. Moreover, the outcome in experiment [5], in experiment [6], in experiment [8] and in experiment [9] was inactive. In addition, in [7], the caspase-3 activation was 1.72%. In addition, the max response was 1.86% in experiment [17], -8.85% in experiment [18] and -3.69% in [19].
As to `OC1CCCCC1`, in [1], the Potency was over 92 µM. For the same molecule, the Potency result in [2], in [3], in [4], in experiment [10], in [11] and in experiment [12] was “inactive” in each case. Besides, the Potency entry in experiment [13], in experiment [14], in [15], in [16] and in [20] was “inactive” throughout. The result in [5], in experiment [6], in experiment [8] and in experiment [9] was inactive. The caspase-3 activation in experiment [7] is -0.682%. Moreover, the max response in experiment [17] was -5.19%; in [18] it was 16.5%; in experiment [19] it was 10.8%.
Regarding `CC(=O)OCc1ccc2c(c1)OCO2`, the Potency in experiment [1] is over 92 µM. Moreover, the Potency entry in [2], in [3], in experiment [4], in experiment [10], in experiment [11] and in [12] was “inactive” in each case. The Potency entry in [13], in experiment [14], in experiment [15], in experiment [16] and in [20] was “inactive” each time. Besides, the molecule was called inactive in experiment [5], in experiment [6], in experiment [8] and in experiment [9]. Further, the caspase-3 activation in experiment [7] is -3.09%. The max response in [17] is -4.72%; in experiment [18], -6.13%; in experiment [19], -6.03%.
For `CCN(CC)c1ccc2c(C)cc(=O)oc2c1`, the Potency in [1] is over 92 µM; in [16] it was 44.7 µM (active). The Potency entry in experiment [2], in experiment [3], in experiment [4], in experiment [10], in experiment [11] and in experiment [12] was “inactive” throughout. Also, the Potency result in experiment [13], in experiment [14], in experiment [15] and in experiment [20] was “inactive” in each case. Moreover, the molecule was classed as inactive in experiment [5], in experiment [6], in experiment [8] and in experiment [9]. Further, the caspase-3 activation in experiment [7] is 0.453%. Besides, the max response in experiment [17] was -3.98%; in experiment [18], -2.1%; in experiment [19] it was -1.15%.
